Source: PubChem BioAssay AID1508649 (National Center for Advancing Translational Sciences (NCATS), 2021)
The campaign covered roughly 43,000 compounds. About 830 (1.9%) were called active. Another 30% or so got no clear call; they are omitted. Rule for the calls: active = clear falling dose curves in both reporters; inconclusive = both reporters move, but less clearly or upward; inactive = either reporter flat; the % is the NLuc reporter signal. This excerpt belongs to a sample that is enriched for actives.

Assay: Cell-based coincidence reporter assay to measure PMP22 gene transcription in S16 Pmp22-F2sN cells - Primary screen
Settings: S16 Pmp22-F2sN Schwann cells (luciferase reporters placed in the Pmp22 gene), FLuc/NLuc coincidence luminescence, 24 h; series mostly up to 57.5 µM; activity change, negative = inhibition: at the top concentration
Source text: Assay Provider: Jim Inglese Ph.D. National Center for Advancing Translational Science, National Institutes of Health, Rockville, MD CMT is a heterogeneous group of neurological disorders that affect approximately 1 in 2,500 people. In particular, the most common form of CMT, CMT1A is genetically linked to the duplication of the PMP22 gene which leads to Schwann cell overexpression, thus manifesting itself as a typical case of dose-sensitive diseases. To identify small molecule compounds that can mediate the expression of PMP22 we developed a phenotypic assay screening strategy by utilizing genome editing techniques to construct Schwann cell lines containing novel reporter technology to monitor the transcriptional or translational regulation of PMP22. For high sensitivity we use a bioluminescent reporter system embedded in the 3' UTR of the PMP22 gene (S16(c9) Pmp22-F2sN) to identify compounds that inhibit gene expression. […] We can further discriminate the effect of all transcriptionally active molecules on PMP22 translation or stability with an assay that incorporates a short NLuc peptide (HiBiT) at the C-terminus of expressed PMP22 (S16(f8) PMP22-HiBiT) allowing alpha complementation and luminescence detection of membrane-associated PMP22 protein. These assays were screened against the NCATS Sytravon Library Collection. Miniaturization of these assays to 1536-well plate format for quantitative high throughput screening (qHTS) yielded rich data sets immediately from the qHTS assay (S16(c9) Pmp22-F2sN), when compared with data from a cell viability assay (Cell TiterGlo) to identify compounds that decreased the output signals through cellular toxicity to streamline the selection process of actives for subsequent characterization using the HiBiT assay (S16(f8) PMP22-HiBiT).
Cell-based coincidence reporter assay to measure PMP22 gene transcription in S16 Pmp22-F2sN cells PROTOCOL TABLE (format as described by Inglese J, Shamu CE and Guy RK. 2007) SEQUENCE No. (e.g., 1, 2, 3, etc.); […] (e.g., Cells, Incubation, Reagent, etc.); VALUE and DESCRIPTION. 1. Cells. Add 500-1,000 cells in 4 uL in growth media (DMEM High Glucose, No Phenol Red media + 10% heat-inactivated FBS + 1% Pen/Strep supplemented media) per well into Greiner 1536-well white/solid bottom high base, TC-treated plates. 2. Compounds. Library compounds and controls added at 23nL per well, transferred by Pin Tool. 3. Incubation. Incubate plates at 37C, 5% CO2, 95% RH for 24 h. 4. Reagent. Add 3.5uL Nano-Glo Dual-Luciferase Reporter Assay System reagent 1: Lysis and FLuc reagent per well of Greiner 1536-well plates. 5. Incubation. Incubate plates at room temperature for 10 min., protect from light. 6. Detector. FLuc luminescence measured using CCD-based camera (Viewlux). 7. Reagent. Add 3.5uL Nano-Glo Dual-Luciferase Reporter Assay System reagent 2: Stop&Glo reagent per well of Greiner 1536-well plates. 8. Incubation. Incubate plates at room temperature for 10 min., protect from light. 9. Detector. NLuc luminescence measured using CCD-based camera (Viewlux). NOTES (numbers refer to Sequence numbers above; values are from representative experiments) 6. Luminescence Read #1 (FLuc): Clear filter; Exposure = 10 sec, Gain = High, Speed = Slow, Binning = 2X 9. Luminescence Read #2 (NLuc): Clear filter; Exposure = 1 sec, Gain = High, Speed = Slow, Binning = 2X REFERENCES: 1. Inglese J, Shamu CE and Guy RK, Reporting data from high throughput screening of small molecule libraries, Nature Chemical Biology, 2007, 3(8): 438-441. doi.org/10.1038/nchembio0807-438 2. Yasgar A, Shinn P, Jadhav A, Auld DS, Michael S, Zheng W, Austin CP, Inglese J and Simeonov A, Compound Management for Quantitative High-Throughput Screening. J. Assoc. Lab. Auto., 2008, 13: 79-89. doi: 10.1016/j.jala.2007.12.004
% is set by controls: 0 for no effect and ±100 for the full control effect; potency is the fitted concentration of half-maximal effect.

Row | Compound | activity change, negative = inhibition | Potency
1 | O=C(Nc1ccc(F)cc1F)c1cnn(-c2ccc(F)cc2)c1-n1cccc1 | 1.78% (inactive) | 
2 | O=C(Nc1ccc2nc(SCCOc3ccccc3)sc2c1)c1ccco1 | -21.5% (inactive) | 
3 | COc1ccc(-n2nc(C(=O)NCCc3ccc(Cl)cc3)c3c4ccccc4n(C)c3c2=O)cc1Cl | -8.53% (inactive) | 
4 | Cc1ccc2nc(COc3ccc(NC(=O)COc4ccccc4F)cc3)cc(=O)n2c1 | -12.1% (inactive) | 
5 | NC(=O)CSc1nc2c(oc3ccccc32)c(=O)n1Cc1ccccc1 | -17.2% (inactive) | 
6 | COC(=O)c1cc2occc2n1Cc1nc(-c2ccc(C)cc2)oc1C | -7.42% (inactive) | 
7 | Cc1cc(F)ccc1NC1(c2ccccc2)C(=O)c2ccccc2C1=O | -17.3% (inactive) | 
8 | COc1cc2c(cc1OC)C(COc1ccc(F)cc1)N(C(=O)c1ccccc1F)CC2 (configuration not stated) | 0.344% (inactive) | 
9 | Cc1ccccc1CSc1nc2c([nH]c3ccccc32)c(=O)n1C | -13.5% (inactive) | 
10 | CCOCCCNC(=O)c1cc2c(=O)n3ccccc3nc2s1 | -12.9% (inactive) | 
11 | Cc1ccc(CSc2oc(-c3cccs3)nc2S(=O)(=O)c2ccc(C)cc2)cc1 | 8.14% (inactive) | 
12 | CCCn1c2ccccc2c2cnn(CC(=O)NCCCOC(C)C)c(=O)c21 | -4.77% (inactive) | 
13 | Cc1ccccc1C(=O)Nc1sc2c(c1C(=O)N1CCC(C)CC1)CCCC2 | -10.7% (inactive) | 
14 | COc1ccc(OC)c(-n2nnc(-c3nc(-c4cc(OC)c(OC)c(OC)c4)no3)c2C)c1 | -0.737% (inactive) | 
15 | Cc1cc(C)cc(-n2c(SCC(=O)NCC3CCCO3)nc3c([nH]c4ccccc43)c2=O)c1 (configuration not stated) | -19.2% (inactive) | 
16 | Cc1cc(C)c(NC(=O)CSc2nc3ccncc3[nH]2)c(C)c1 | -45.4% (inactive) | 
17 | CC1CCN(S(=O)(=O)c2ccc3c(c2)N(CC(=O)NCCc2ccccc2)C(=O)CO3)CC1 | -25.2% (inactive) | 
18 | CCC(=O)N1CCc2cc(S(=O)(=O)NC(CC(C)C)C(=O)NCCc3cccc(C)c3)ccc21 (configuration not stated) | 7.22% (inactive) | 
19 | CCOC(=O)c1ccc(N2C(=O)c3n[nH]c(C)c3C2c2ccc(O)c(OC)c2)cc1 (configuration not stated) |  | 7.51 µM (active)
20 | Cc1ccc(C)c(N2CCN(Cc3nnc(-c4ccccc4)o3)CC2)c1 | -22.9% (inactive) | 
21 | CCOC(=O)C1CCN(C(=O)CSc2c3c(nc4ccc(Cl)cc24)CCCC3)CC1 |  | 18.9 µM (active)
22 | O=C(NCc1ccccc1Cl)c1cccn1-c1nnc(N2CCCCC2)s1 | -13.1% (inactive) | 
23 | Cc1ccc(C)c(S(=O)(=O)n2nc(C)c(S(=O)(=O)N3CCC(C)CC3)c2C)c1 | -0.0168% (inactive) | 
24 | O=C(CSc1oc(-c2ccc(F)cc2)nc1S(=O)(=O)c1ccc(Br)cc1)NC1CCCCC1 | 0.395% (inactive) | 

Row | Compound | activity change, negative = inhibition | Potency
25 | CCC1CCCCN1CCCNC(=O)c1cc2c(Cl)nc3ccccc3c2s1 (configuration not stated) |  | 17.8 µM (active)
26 | Cc1cccc(Nc2nc(C)nc(N)c2S(=O)(=O)c2ccccc2)c1 | -24.8% (inactive) | 
27 | CCCCS(=O)(=O)c1oc(-c2cccs2)nc1S(=O)(=O)c1ccccc1 |  | 1.82 µM (active)
28 | COc1ccc(OC)c(CNC(=O)Cn2nc(C)c3c(C)n(-c4ccccc4)nc3c2=O)c1 | -3.25% (inactive) | 
29 | CSc1oc(-c2cccs2)nc1S(=O)(=O)c1ccc(Br)cc1 | 49.8% (inactive) | 
30 | CCOC(=O)c1c(C)[nH]c(CCC(=O)NCCCN2CCN(c3cc(C)ccc3C)CC2)c1C |  | 12.1 µM (active)
31 | Cc1cccc(NC(=O)Cn2cc(S(=O)(=O)Cc3ccccc3Cl)c3ccccc32)c1 | -23.6% (inactive) | 
32 | CCn1c(C(=O)Nc2cc(Cl)ccc2C)cc2sc(Cl)cc21 | -32.4% (inactive) | 
33 | Cn1nnnc1SCCCNCc1ccc(Cl)cc1 | 0.621% (inactive) | 
34 | Cc1ccc(C)c(N2CCN(C(=O)Cn3nc(C)c4sc5ccccc5c4c3=O)CC2)c1 | 11.4% (inactive) | 
35 | COc1cc(C(=O)NCCc2csc3nc(-c4ccccc4C)nn23)cc(OC)c1OC | 44.6% (inactive) | 
36 | CCOC(=O)Cc1ccc(NC(=O)Nc2c[nH]c(=O)[nH]c2=O)cc1 | 8.78% (inactive) | 
37 | CCOC(=O)c1ccc(NC(=O)c2nc(SCc3ccc(F)cc3)ncc2Cl)cc1 | -29.1% (inactive) | 
38 | CCc1ccc(NC(=O)CN2CCSc3ccc(S(=O)(=O)N4CCCC4)cc32)cc1 |  | 17 µM (active)
39 | O=C(NCCCN1CCN(c2cccc(Cl)c2)CC1)c1nnc(Cc2ccc(F)cc2Cl)o1 |  | 18.9 µM (active)
40 | Cc1ccc(-n2nc(C)c(C(=O)O)c2-n2cccc2)cc1 | -0.533% (inactive) | 
41 | Cc1cccc(C2CC(=O)Oc3c2c(=O)n(C)c2ccccc32)c1 (configuration not stated) | -18.4% (inactive) | 
42 | Cc1nc2ccc(S(=O)(=O)NC(C(=O)NCc3ccccc3Cl)C(C)C)cc2s1 (configuration not stated) | -9.19% (inactive) | 
43 | Cc1cc(-c2ccccc2)n2nc(-c3ccccc3)cc2n1 | 24.1% (inactive) | 
44 | Cc1ccc(CNC(=O)c2c(O)nc3c(C)cccn3c2=O)cc1 | 25.4% (inactive) | 
45 | Cc1cccc(-n2c(SCC(N)=O)nc3c(oc4ccccc43)c2=O)c1 | -13.6% (inactive) | 
46 | Cc1ccc(NC(=O)C2CCCN2S(=O)(=O)c2cccc3cccnc23)c(C)c1 (configuration not stated) | -8.58% (inactive) | 
47 | CCc1ccc(NC(=O)CSc2nc3c([nH]c4ccccc43)c(=O)n2-c2cccc(OC)c2)cc1 | -1.32% (inactive) | 
